Test results as given in paper PMC4336329 (PLoS ONE, 2015).
In all, about 310,000 compounds went through this assay and about 14,000 (4.5%) showed an effect of 50% or more. Effects have a minus sign here. The entries come from a sample that favours strong results as a whole.

What follows are compounds tested against human ether-à-go-go-related gene (hERG) potassium channel (human, UniProt Q12809) (assay: primary screen, population patch clamp on CHO cells stably expressing hERG; higher = less effect of the substance).
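Also: peak tail current of the secondary pulse compared with the same well before compound.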

Sequence of human ether-à-go-go-related gene (hERG) potassium channel (Q12809 whole entry, looked up): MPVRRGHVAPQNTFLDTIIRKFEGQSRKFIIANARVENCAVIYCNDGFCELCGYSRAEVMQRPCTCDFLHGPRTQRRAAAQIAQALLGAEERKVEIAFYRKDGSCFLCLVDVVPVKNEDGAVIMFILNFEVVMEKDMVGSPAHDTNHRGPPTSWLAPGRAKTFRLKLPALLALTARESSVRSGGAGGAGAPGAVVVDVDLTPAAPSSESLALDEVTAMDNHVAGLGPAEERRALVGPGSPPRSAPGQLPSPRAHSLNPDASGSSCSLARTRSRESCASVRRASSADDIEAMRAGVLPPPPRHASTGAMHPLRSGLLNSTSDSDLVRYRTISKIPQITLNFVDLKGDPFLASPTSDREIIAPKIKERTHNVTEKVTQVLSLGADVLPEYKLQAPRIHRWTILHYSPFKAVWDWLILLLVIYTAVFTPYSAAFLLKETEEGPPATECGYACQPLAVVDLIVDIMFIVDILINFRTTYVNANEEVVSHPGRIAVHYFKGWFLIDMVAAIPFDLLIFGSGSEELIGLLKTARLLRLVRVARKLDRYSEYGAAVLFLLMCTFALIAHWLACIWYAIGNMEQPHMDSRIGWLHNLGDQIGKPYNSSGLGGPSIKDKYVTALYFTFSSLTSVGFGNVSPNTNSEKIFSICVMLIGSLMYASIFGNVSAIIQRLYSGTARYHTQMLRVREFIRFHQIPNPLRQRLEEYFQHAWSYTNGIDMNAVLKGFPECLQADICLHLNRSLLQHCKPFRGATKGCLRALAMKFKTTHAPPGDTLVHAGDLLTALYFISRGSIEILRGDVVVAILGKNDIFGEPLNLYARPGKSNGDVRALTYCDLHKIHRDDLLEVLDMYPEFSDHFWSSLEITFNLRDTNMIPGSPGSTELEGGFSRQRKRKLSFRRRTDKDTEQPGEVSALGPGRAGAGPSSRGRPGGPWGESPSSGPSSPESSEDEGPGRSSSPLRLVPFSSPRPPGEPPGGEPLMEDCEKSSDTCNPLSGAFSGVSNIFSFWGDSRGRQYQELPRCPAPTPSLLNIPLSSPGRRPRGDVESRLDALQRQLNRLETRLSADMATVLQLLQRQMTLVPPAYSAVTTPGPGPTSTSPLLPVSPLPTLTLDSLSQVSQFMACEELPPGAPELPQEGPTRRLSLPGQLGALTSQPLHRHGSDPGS

In order of rising “hERG current change (%, negative = inhibition) at 10uM” value:
1. COc1ccc(CN2C3CCCC2CC(NC(=O)c2cccc(F)c2)C3)cc1 (centres unmarked)  -82%
2. CCOC(=O)C1(Cc2ccccc2)CCN(Cc2cn(CC(=O)OC)c3ccccc23)CC1  -78.1%
3. COc1ccc(CN2C3CCC2CC(NC(=O)c2cccc(F)c2)C3)cc1 (centres unmarked)  -75.2%
4. CN(Cc1ccc(C#CCCO)cc1)CC1CCCN(CCc2ccc(Cl)cc2)C1 (centres unmarked)  -70.9%
5. O=C(O)c1ccc(SCc2cnc(Cl)s2)cc1  -70%
6. CCOC(=O)C1(Cc2ccccc2)CCN(Cc2cccc(OC)c2O)CC1  -69.6%
7. CCN(Cc1ccc(OC)c(COC)c1)CC1CCCN(CCc2cccc(F)c2)C1 (centres unmarked)  -67.7%
8. CCOC(=O)C1(Cc2cccc(OC)c2)CCN(Cc2cc(OC)ccc2OC)CC1  -67.2%
9. CCOC(=O)C1(Cc2cccc(OC)c2)CCN(Cc2cccc(OC)c2O)CC1  -66%
10. CCN(Cc1ccc(C#CCCO)cc1)CC1CCCN(CCc2cccc(F)c2)C1 (centres unmarked)  -65.2%
11. O=c1c2sccc2nc(SCc2ccc([N+](=O)[O-])cc2)n1Cc1ccccn1  -61.6%
12. Cc1csc(NC(=O)CSc2nnc(-c3cccs3)n2C)n1  -60.5%
13. Cc1cnc(NC(=O)CSc2nnc(-c3cccs3)n2C)s1  -59.4%
14. CCN(Cc1ccc(C#CCCO)cc1)CC1CCCN(CCc2cccc(OC)c2)C1 (centres unmarked)  -58.5%
15. O=c1c2ccccc2nc(SCc2ccc([N+](=O)[O-])cc2)n1CCCO  -57.9%
16. O=c1c2ccccc2nc(/C=C/c2ccc([N+](=O)[O-])cc2)n1CCCO  -57.4%
17. CS(=O)(=O)NCCCCNc1ccc(C(F)(F)F)cc1[N+](=O)[O-]  -56.8%
18. CCOC(=O)C1(Cc2cccc(OC)c2)CCN(Cc2cccc(OCC)c2O)CC1  -56.8%
19. O=c1c2ccccc2nc(/C=C/c2ccc([N+](=O)[O-])o2)n1CCCO  -51.7%
20. CCOC(=O)C1(Cc2cccc(OC)c2)CCN(Cc2ccccc2OC)CC1  -51.3%
21. CCN(Cc1cccc(OC)c1)CC1CCCN(CCc2cccc(OC)c2)C1 (centres unmarked)  -47.3%
22. O=c1c2ccccc2nc(/C=C/c2cccc([N+](=O)[O-])c2)n1CCCO  -43%
23. CCOC(=O)C1(Cc2cccc(OC)c2)CCN(Cc2cccc3c2OCO3)CC1  -39.4%
24. CCOC(CCn1c(SCc2ccc([N+](=O)[O-])cc2)nc2ccccc2c1=O)OCC  -39%
25. CCOC(=O)c1[nH]ncc1CN1CCC(Cc2cccc(OC)c2)(C(=O)OCC)CC1  -37.6%
26. CS(=O)(=O)NCCCNc1ccc(C(F)(F)F)cc1[N+](=O)[O-]  -35.1%
27. COc1ccc(CN2C3CCC2CC(NC(=O)c2cc(OC)c(OC)c(OC)c2)C3)cc1 (centres unmarked)  -31.6%
28. CCOC(=O)C1(CC2CC2)CCN(Cc2cn(C)c3ccccc23)CC1  -31%
29. CCN(Cc1ccc(NC(C)=O)cc1)CC1CCCN(CCc2cccc(OC)c2)C1 (centres unmarked)  -30.3%
30. COc1cccc(C(=O)NC2CC3CCC(C2)N3Cc2ccccc2)c1 (centres unmarked)  -28.7%
31. CC(C)c1ccc(CN2CCN(C(=O)CSc3nnnn3C3CC3)CC2)cc1  -28.1%
32. CCN(CC(=O)Nc1c(F)cccc1F)C(=O)c1cccc(-n2cccc2)c1  -27.1%
33. CCN(Cc1ccc(OC)c(COC)c1)CC1CCCN(CCc2cccc(OC)c2)C1 (centres unmarked)  -26.3%
34. CCn1cc(/C=N\NC(=O)Cc2ccc([N+](=O)[O-])cc2)c(C)n1  -25.1%
35. Cn1c(/C=C/c2ccc([N+](=O)[O-])o2)nc2ccccc2c1=O  -24.2%
36. O=c1c2sccc2nc(SCc2cc(=O)n3ccccc3n2)n1Cc1ccccn1  -22.3%
37. O=C(CCCc1nc2ccccc2s1)NCc1ccccc1F  -20.2%
38. CCN(C(=O)COc1ccc(C(=O)c2ccccc2)cc1)c1ccccc1  -18.9%
39. Cc1csc(NC(=O)CSc2nnc(-c3ccncc3)n2C)n1  -17.5%
40. O=C(COC(=O)c1ccc(Cl)c(S(=O)(=O)N2CCOCC2)c1)NCc1ccco1  -17%
41. COc1ccc(NC(=S)N2CCC(NC(=O)c3cccc(F)c3)CC2)cc1  -16.7%
42. Cc1cc(C)cc(Nc2cc(C)nc3nc(C)nn23)c1  -14.7%
43. CCCCCN(C(=O)CCC(=O)OC(C)C(=O)NCc1ccccc1)c1c(N)n(CCCC)c(=O)[nH]c1=O (centres unmarked)  -14.5%
44. COc1ccc(CN(C(=O)c2nsc(Cl)c2Cl)C(C(=O)NC2CCCC2)c2ccc(C)cc2)cc1 (centres unmarked)  -12.4%
45. Cc1cnc(NC(=O)CSc2nnc(Cc3ccccc3)n2C)s1  -12.1%
46. Cc1ccccc1NC(=O)C1=CC=CN2CCS(=O)(=O)N=C12  -11.7%
47. O=C(Nc1cccc2ncccc12)c1cccc(F)c1  -11.1%
48. N#Cc1ccccc1CSc1nc2ccsc2c(=O)n1Cc1ccccn1  -10.9%
49. COC(=O)c1ccc(CNC(=O)c2ccc3c(c2)S(=O)(=O)N=C2CCCCCN23)cc1  -10.5%
50. Cc1cc(C(=O)N/N=C2/CC(C)CC(C)(C)C2)c(C)o1 (centres unmarked)  -8.27%
51. O=c1c2ccccc2nc(/C=C/c2ccccc2)n1CCCO  -8.23%
52. CC(=O)Nc1ccc(NC(=O)CSc2nnc(-c3cccs3)n2C)cc1  -7.69%
53. Cc1cc(=O)nc2c3ccccc3n(CC(=O)Nc3ccccc3Br)n12  -7.45%
54. CS(=O)(=O)NCCNc1ccc(C(F)(F)F)cc1[N+](=O)[O-]  -6.08%
55. Cc1cc([N+](=O)[O-])nn1CCCC(=O)NCc1ccccc1  -5.8%
56. O=C(c1cnn2c(C(F)F)cc(-c3ccccc3)nc12)N1CCCc2ccccc21  -3.45%
57. COc1cc(-c2nc(S(=O)(=O)c3ccc(Cl)cc3)c(N3CCOCC3)o2)cc(OC)c1OC  -3.17%
58. COc1cccc(NC(=O)CCCN2C(=O)C3CC=CCC3C2=O)c1 (centres unmarked)  -2.79%
59. CCOc1ccc(N(CC(=O)Nc2cccc(Br)c2)S(C)(=O)=O)cc1  -1.12%
60. OCCC#Cc1ccc(CN2CCN(C3CCCCC3)C(CCO)C2)cc1 (centres unmarked)  -0.113%
61. N#CC1(c2nc3ccccc3[nH]2)CC1c1ccc2c(c1)OCO2 (centres unmarked)  0.101%
62. CN1CCN(NC(=O)c2ccc(Cl)cc2Cl)CC1  0.116%
63. Cc1cc2ccccc2c(=O)n1CC(=O)NCC1COc2ccccc2O1 (centres unmarked)  0.464%
64. O=c1c2ccccc2nc(/C=C/c2ccc(Br)cc2)n1CCCO  0.999%
65. COC(=O)c1ccc(SCc2cnc(Cl)s2)cc1  1.27%
66. Cc1ccc2sc(N(CCN(C)C)C(=O)c3ccc(S(=O)(=O)N4CC(C)OC(C)C4)cc3)nc2c1C.Cl (centres unmarked)  1.87%
67. N#C/C(=C\c1c(F)cccc1Cl)S(=O)(=O)c1ccccn1  3.15%
68. Clc1ncc(CSc2ccccc2)s1  3.25%
69. NC(=O)C1CCN(/C=C2\C(=O)NC(=O)N(Cc3ccco3)C2=O)CC1  6.74%
70. COc1ccc(C(=O)/C=C/c2cccc(OCc3ccccc3)c2)cc1CSCC(=O)O  7.09%
71. COc1cccc(NC(=S)NCCc2ccccn2)c1  7.98%
72. Cc1csc(NC(=O)CSc2nnc(CCNC(=O)c3cccs3)n2C)n1  8.1%
73. COC(=O)c1ccc(C(=S)N2CCCCC2)cc1  8.89%
74. COc1ccc2c(C(=O)CN(C)C3CCCCC3)c[nH]c2c1  9.09%
75. CCOC(=O)/C=C/[C@H]1CCc2cccc(Cl)c2O1  9.23%
76. CCOc1ccc(NC(=O)Nc2cc(C(=O)O)ccc2N2CC3CC(C2)c2cccc(=O)n2C3)cc1 (centres unmarked)  12.4%
77. COc1ccccc1CNC(=O)CCS(=O)(=O)c1ccc2c(c1)CC(C)N2C(=O)C1CC1 (centres unmarked)  15%
78. Cc1ccc(/C=N\NC(=O)Cc2noc3ccccc23)cc1  15.6%
79. C/C(=N/OC(=O)c1ccc(C)cc1)c1ccc(N2C(=O)C3CCCCC3C2=O)cc1 (centres unmarked)  16%
80. COCC(C)n1c(COc2ccccc2F)nnc1SCC(=O)c1c(N)n(C)c(=O)n(C)c1=O (centres unmarked)  16.4%
81. Nn1c(SCc2ccc([N+](=O)[O-])cc2)nc2ccccc2c1=O  17.8%
82. COc1ccccc1CNC(=O)COc1ccc(C)nc1[N+](=O)[O-]  18.3%
83. COCCn1c(SCC(=O)N2CCCC2)nnc1-c1ccco1  18.6%
84. COc1ccc(NC(=O)C(=O)N/N=C/c2cccnc2)c(OC)c1  21.3%
85. O=C1NNC(=O)C1c1ccccc1  25.7%
86. Cl.NNc1nc(-c2ccccc2)cs1  29.7%
